The record followed here is ChEMBL document CHEMBL5606458, “ASAP - ZIKV NS2B-NS3 protease fluorescence single point” (2024).

Out of some 2,700 compounds screened, about 160 (5.9%) showed an effect of 50% or more. The list comes from a sample in which strong results are over-represented; it also holds similar structures and randomly drawn compounds.

The target of the test is Nonstructural protein 3 (Zika virus) (UniProt A0A024AXB9).
Sequence of Nonstructural protein 3 (Zika virus) (A0A024AXB9 as listed by the source): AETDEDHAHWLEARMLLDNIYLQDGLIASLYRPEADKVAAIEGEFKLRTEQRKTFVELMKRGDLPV

On to `Cc1nc([C@H]2CCCNC2)[nH]c1C(=O)Nc1ccccn1`, for which the inhibition runs as follows: (PRVABC59, Concentration 49.5 uM, Number of replicates 2.0, Standard deviation 0.17090445918731104 %) 8.49%; (PRVABC59, Concentration 99.01 uM, Number of replicates 2.0, Standard deviation 0.26430592158490923 %) 17.8%; (PRVABC59, Concentration 198.0 uM, Number of replicates 2.0, Standard deviation 0.13314627771815937 %) 30.2%.

The molecule `c1cnc2c(CN3CCC(c4c[nH]c5cccnc45)CC3)c[nH]c2c1` came in with an inhibition (PRVABC59, Concentration 49.5 uM, Number of replicates 2.0, Standard deviation 0.7260748860651783 %) of 51.4%; an inhibition (PRVABC59, Concentration 99.01 uM, Number of replicates 2.0, Standard deviation 0.6197542344872328 %) of 66.3%; an inhibition (PRVABC59, Concentration 198.0 uM, Number of replicates 2.0, Standard deviation 0.45379950118904117 %) of 74.9%.

The molecule `c1cc(CN2CCC(c3c[nH]c4cccnc34)CC2)c2[nH]ncc2c1` registered an inhibition (PRVABC59, Concentration 49.5 uM, Number of replicates 2.0, Standard deviation 1.1670691631522456 %) of 7.96%; an inhibition (PRVABC59, Concentration 99.01 uM, Number of replicates 2.0, Standard deviation 0.8238130905871536 %) of 15.7%; an inhibition (PRVABC59, Concentration 198.0 uM, Number of replicates 2.0, Standard deviation 0.8191324301789277 %) of 25.9%.

Turning to `c1cc(CN2CCC(c3c[nH]c4cccnc34)CC2)c2cn[nH]c2c1`, the inhibition runs as follows: (PRVABC59, Concentration 49.5 uM, Number of replicates 2.0, Standard deviation 0.9568639478402843 %) 4.4%; (PRVABC59, Concentration 99.01 uM, Number of replicates 2.0, Standard deviation 0.8012763277514082 %) 10%; (PRVABC59, Concentration 198.0 uM, Number of replicates 2.0, Standard deviation 3.635563550314553 %) 17.8%.

In turn, `CCn1ccnc(N2CCC(c3c[nH]c4ccccc34)CC2)c1=O` returned an inhibition (PRVABC59, Concentration 49.5 uM, Number of replicates 2.0, Standard deviation 0.010362729937070537 %) of 13.2%; an inhibition (PRVABC59, Concentration 99.01 uM, Number of replicates 2.0, Standard deviation 0.987094027815814 %) of 22.1%; an inhibition (PRVABC59, Concentration 198.0 uM, Number of replicates 2.0, Standard deviation 0.3108960594532158 %) of 8.34%.

For `c1ccc2c([C@H]3CCN(CC4CCOCC4)C3)c[nH]c2c1`, the inhibition by setting is: (PRVABC59, Concentration 49.5 uM, Number of replicates 2.0, Standard deviation 2.5997737280788282 %) 6.89%; (PRVABC59, Concentration 99.01 uM, Number of replicates 2.0, Standard deviation 3.698865419379611 %) 11.8%; (PRVABC59, Concentration 198.0 uM, Number of replicates 2.0, Standard deviation 1.139250220086327 %) 22.2%.

`CCn1ccc2cc(CN3CCC(c4c[nH]c5cccnc45)CC3)ccc21`: the inhibition is, setting by setting: (PRVABC59, Concentration 49.5 uM, Number of replicates 2.0, Standard deviation 2.8809639300582925 %) 3.93%; (PRVABC59, Concentration 99.01 uM, Number of replicates 2.0, Standard deviation 1.8463057507050853 %) 15.6%; (PRVABC59, Concentration 198.0 uM, Number of replicates 2.0, Standard deviation 0.9205600012321524 %) 34.4%.

Regarding `c1ccc2c(CN3CC[C@H](c4c[nH]c5ccccc45)C3)c[nH]c2c1`, the inhibition worked out at 20.3% (PRVABC59, Concentration 50.0 uM, Number of replicates 2.0, Standard deviation 0.9766631885715499 %); 37.5% (PRVABC59, Concentration 100.0 uM, Number of replicates 2.0, Standard deviation 0.28966551174652017 %); 55.9% (PRVABC59, Concentration 200.0 uM, Number of replicates 2.0, Standard deviation 1.348359280162217 %).

As for `c1ccc2c(CN3CCC(c4c[nH]c5cccnc45)CC3)n[nH]c2c1`, the inhibition was found to be 55.4% (PRVABC59, Concentration 49.5 uM, Number of replicates 2.0, Standard deviation 0.6456276790258886 %); 70.2% (PRVABC59, Concentration 99.01 uM, Number of replicates 2.0, Standard deviation 0.2001199802254866 %); 79.4% (PRVABC59, Concentration 198.0 uM, Number of replicates 2.0, Standard deviation 0.3311541950710681 %).

For `c1ccc2c(CN3CCC[C@H](c4c[nH]c5ccccc45)C3)c[nH]c2c1`, the inhibition is 17.6% (PRVABC59, Concentration 50.0 uM, Number of replicates 2.0, Standard deviation 1.0176784784936235 %); 30% (PRVABC59, Concentration 100.0 uM, Number of replicates 2.0, Standard deviation 1.399627381040445 %); 45.3% (PRVABC59, Concentration 200.0 uM, Number of replicates 2.0, Standard deviation 0.26403213565698247 %).

In the case of `CCOc1cc(COc2cccnc2F)nc(N2CCNCC2)n1`, the inhibition runs as follows: (PRVABC59, Concentration 49.5 uM, Number of replicates 2.0, Standard deviation 1.6064643888068098 %) 4.13%; (PRVABC59, Concentration 99.01 uM, Number of replicates 2.0, Standard deviation 0.9927585642556782 %) 12.5%; (PRVABC59, Concentration 198.0 uM, Number of replicates 2.0, Standard deviation 0.42007662758371656 %) 31.7%.

For `O=C(Cn1ccc2cccnc21)N1CC[C@H](c2c[nH]c3ccccc23)C1`, the inhibition runs as follows: (PRVABC59, Concentration 49.5 uM, Number of replicates 2.0, Standard deviation 2.6403237167933415 %) 8.06%; (PRVABC59, Concentration 99.01 uM, Number of replicates 2.0, Standard deviation 2.1942883394495833 %) 14.3%; (PRVABC59, Concentration 198.0 uM, Number of replicates 2.0, Standard deviation 1.481657960884592 %) 24.1%.

With `N[C@H]1CC[C@H](NC(=O)[C@@H](NC(=O)OCc2ccccc2)c2ccc(OCc3ccccc3)cc2)C1`, the inhibition was 15.2% (PRVABC59, Concentration 49.5 uM, Number of replicates 2.0, Standard deviation 1.2628524282528915 %); 7.84% (PRVABC59, Concentration 49.5 uM, Number of replicates 2.0, Standard deviation 5.748962140815482 %); 52.6% (PRVABC59, Concentration 99.01 uM, Number of replicates 2.0, Standard deviation 1.1046736199175657 %); 46.8% (PRVABC59, Concentration 99.01 uM, Number of replicates 2.0, Standard deviation 4.807656617809298 %); 80.8% (PRVABC59, Concentration 198.0 uM, Number of replicates 2.0, Standard deviation 0.1296531469135765 %); 83.4% (PRVABC59, Concentration 198.0 uM, Number of replicates 2.0, Standard deviation 1.4858618561424626 %).
